Laboratory results published in the supplement of paper PMC6555819.

Tests used:
Assay in all cases: PBM binding z-score (relative to random genomic background probes); higher = stronger binding; sequences stand for … in GC…GCGATTGACAGCGTAGAATGAAGG
[1] = tested on: FXR:RXRa (NR concentration 270 nM, RXRa partner concentration 90 nM)
In short: (§1)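 Custom Agilent 4×180K protein-binding microarrays carried double-stranded probes, each with a 34-nt variable region. These regions held direct-repeat seeds, single-nucleotide variants, half-site ablations and random human genomic background sequences. Ligand-free nuclear receptor dimers were incubated on the arrays for 1 h, antibodies against each partner (one per run) detected binding, and scanned fluorescence was regression-normalized. Binding z-scores take the random background probes as reference.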

[2] = tested on: LXRa:RXRa (NR concentration 270 nM, RXRa partner concentration 90 nM)
In short: as §1

[3] = tested on: LXRa homodimer (NR concentration 270 nM)
In short: as §1

[4] = tested on: LXRb:RXRa (NR concentration 270 nM, RXRa partner concentration 90 nM)
In short: as §1

[5] = tested on: LXRb homodimer (NR concentration 270 nM)
In short: as §1

[6] = tested on: PPARa:RXRa (NR concentration 270 nM, RXRa partner concentration 90 nM)
In short: as §1

[7] = tested on: PPARg:RXRa (NR concentration 180 nM, RXRa partner concentration 90 nM)
In short: as §1

[8] = tested on: PPARg:RXRa 270nM:90nM, anti-RXR (NR concentration 270 nM, RXRa partner concentration 90 nM)
In short: as §1

[9] = tested on: PPARg:RXRa 30nM:10nM, anti-RXR (NR concentration 30 nM, RXRa partner concentration 10 nM)
In short: as §1

[10] = tested on: PPARg:RXRa 90nM:30nM, anti-RXR (NR concentration 90 nM, RXRa partner concentration 30 nM)
In short: as §1

[11] = tested on: PPARg:RXRa DBDmut IVT, anti-RXR (DBD mutation: RXRa K156A/R161A, NR concentration 270 nM, RXRa partner concentration 90 nM)
In short: as §1

[12] = tested on: PPARg:RXRa IVT, anti-PPARg (NR concentration 270 nM, RXRa partner concentration 90 nM)
In short: as §1

[13] = tested on: PPARg DBDmut:RXRa IVT, anti-PPARg (DBD mutation: PPARg1 K132A/R137A, NR concentration 270 nM, RXRa partner concentration 90 nM)
In short: as §1

[14] = tested on: PPARg DBDmut IVT, anti-PPARg (DBD mutation: PPARg1 K132A/R137A, NR concentration 270 nM)
In short: as §1

[15] = tested on: PPARg homodimer (NR concentration 180 nM)
In short: as §1

[16] = tested on: PXR:RXRa (NR concentration 270 nM, RXRa partner concentration 90 nM)
In short: as §1

[17] = tested on: PXR homodimer (NR concentration 270 nM)
In short: as §1

[18] = tested on: RARa:RXR (NR concentration 270 nM, RXRa partner concentration 90 nM)
In short: as §1

[19] = tested on: RARa homodimer (NR concentration 270 nM)
In short: as §1

[20] = tested on: RARb:RXRa (NR concentration 270 nM, RXRa partner concentration 90 nM)
In short: as §1

| Sequence | PBM binding z-score [1] | PBM binding z-score [2] | PBM binding z-score [3] | PBM binding z-score [4] | PBM binding z-score [5] | PBM binding z-score [6] | PBM binding z-score [7] | PBM binding z-score [8] | PBM binding z-score [9] | PBM binding z-score [10] | PBM binding z-score [11] | PBM binding z-score [12] | PBM binding z-score [13] | PBM binding z-score [14] | PBM binding z-score [15] | PBM binding z-score [16] | PBM binding z-score [17] | PBM binding z-score [18] | PBM binding z-score [19] | PBM binding z-score [20] |
| --- | --- | --- | --- | --- | --- | --- | --- | --- | --- | --- | --- | --- | --- | --- | --- | --- | --- | --- | --- | --- |
| GCGACTGGGGCAAAGCGGGTTACCATAAGGTTGG | 0.373 | -0.0696 | -0.512 | 0.27 | -0.709 | 1.42 | 1.15 | 1.47 | -0.245 | 0.845 | 4.18 | 3.67 | -0.432 | -0.894 | -0.11 | 0.293 | -0.451 | 0.625 | -0.887 | 0.922 |
| ACAGACAGGTAATGAAGGTAACTCAGGCTATCAT | 0.224 | 0.251 | 0.0515 | 0.0112 | 0.161 | 0.173 | 0.58 | -0.0336 | -0.0735 | -0.327 | -0.129 | 0.574 | 0.213 | 0.735 | 0.348 | 0.147 | 0.218 | 0.263 | 0.161 | 0.169 |
| ATCACTAGGTAAAGTTCAGTGAAAGATCGATAGA | 0.984 | 1.7 | 1.43 | 1.17 | 0.688 | 2.22 | 2.59 | 3.38 | 1.45 | 2.7 | 3.89 | 3.29 | 1.1 | 0.944 | 1.33 | 1.91 | 1.73 | 1.48 | 1.19 | 2.7 |
| TCTTGTAGATCAACGGGAGGTTAAGAAAGATCGA | 0.553 | 1.31 | 0.00977 | 1.17 | 0.12 | 1.49 | -0.121 | 1.58 | 2.52 | 2.01 | 2.28 | 0.974 | 0.226 | -0.0514 | 0.14 | 0.94 | 0.02 | 1.14 | 0.281 | 0.648 |
| CCTAGCAGGCCAATCTGGGTCACTCCAGGCTTGA | 0.645 | 1.09 | -0.166 | 0.329 | -1.31 | 2.6 | 1.99 | 2.05 | -0.235 | 1.03 | 4.25 | 4.76 | -0.633 | -1.01 | 0.639 | 0.543 | -0.635 | 0.754 | -0.716 | 1.48 |
| TCTTGTTGATCAATAGAGGTTAAGAAAGTGCGCT | 0.549 | 3.17 | 0.564 | 2.1 | 0.134 | 2.02 | -0.0546 | 1.87 | 2.82 | 2.46 | 1.5 | 0.913 | 0.422 | 1.13 | 0.192 | 2.89 | 0.147 | 1.71 | 0.519 | 1.05 |
| CCGCGGAGGACAACAGGAGGTCAGAGCTGCCAGA | 1.23 | 2.08 | 1.98 | 1.49 | -0.659 | 2.17 | 0.34 | 0.0732 | -0.523 | -0.778 | 0.131 | 0.105 | -1.44 | -1.52 | 2.29 | 2.44 | 0.34 | 2.5 | 0.536 | 3.04 |
